Laboratory results: PubChem BioAssay (NCI)
Compounds without any hit were thinned out: in the full panel of roughly 83,000, 20% have a hit.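 Single-dose data. Exposure time 48 hours. Values below 10 considered active.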 Active and inactive are the calls of the source.

Test system: NCI-H226 lung
Assay: NCI-60 one-dose screen, 48 h (100 = growth as untreated, 0 = no growth, -100 = all killed)
Conditions: 10 µM unless noted
Experimental: Growth inhibition of the NCI-H226 human Non-Small Cell Lung tumor cell line is measured as a screen for anti-cancer activity. Cells are grown in 96 well plates and exposed to the test compound for 48 hours. Compounds are tested at a single concentration, which is 10^-5 M for most compounds. The reported endpoint is percent growth (GI% or GIPRCNT), where numbers from 0 - 100% represent growth inhibition, and numbers from -100% - 0 represent cell death. For example, a value of 40 represents 60% growth inhibition. A value of 0 means no net growth occurred over the course of the experiment. A value of -40 indicates 40% of cells at the beginning of the experiment died by the end of the experiment. A value of -100 means all cells are dead at the end of the experiment.
NCI-60 Human Tumor Cell Lines Screen was performed using the standard one-dose NCI protocol, which is described in more detail at https://dtp.cancer.gov/discovery_development/nci-60/default.htm.
Compounds with GIPRCNT values below 10 were considered active. Activity score was based on GIPRCNT using the following formula: […]
Score is 0 for GIPRCNT values of 100 or above, 50 for GIPRCNT values of 0, and 100 for GIPRCNT values of -100.

SMILES	growth
CC(=O)N1N=C(c2ccc(Nc3nc(Nc4ccc(F)cc4)nc(Nc4ccc(Cl)cc4)n3)cc2)CC1c1ccc(Cl)cc1 (stereo not given)	83.8% (inactive)
CC1=C(SCCC(=O)OC(C[Se]C2=C(C)C(=O)c3ccccc3C2=O)C(=O)NC(C)(C)C)C(=O)c2ccccc2C1=O (stereo not given)	-63.3% (active)
CCN1C(=O)N(CC)C2Nn3c(s/c(=C4\C(=O)Nc5ccccc54)c3=O)=NC21 (stereo not given)	79.3% (inactive)
COc1cccc(-c2nc(-c3ccc(NC(=O)OC(C)C)cc3)[nH]c2-c2ccnc(Br)c2)c1	31.2% (inactive)
COc1cccc(-c2nn(-c3ccccc3)cc2-c2ccnc(N3CCOCC3)c2)c1	93.9% (inactive)
NCCNc1nc2ccccc2c2c(=O)c3cc(F)ccc3sc12	96% (inactive)
O=C(N/N=C/[C@H](O)[C@@H](O)[C@@H](O)[C@H](O)CO)c1ccc(NC(=O)c2cccnc2)cc1	106% (inactive)
CCc1ccc(Oc2c(-c3ccc(OCCc4cccc(C(F)(F)F)c4)cc3O)n[nH]c2C(F)(F)F)cc1	52.9% (inactive)
COc1cc(C(=O)N2N=C(c3ccc(S(C)(=O)=O)cc3)CC2c2ccco2)cc(OC)c1OC (stereo not given)	77.4% (inactive)
O=C(Cc1ccc2c(c1)OCCO2)Nc1nc2ccc(F)cc2s1	104% (inactive)
O=C(O)C(c1ccccc1)N1C(=O)CSC1=S (stereo not given)	95.8% (inactive)
CCOC(=O)C1=C(N)Oc2c(sc3c(C)cccc23)C1c1ccc(F)cc1 (stereo not given)	9.65% (active)
CCOC(=O)c1c2c(n(-c3ccc(C#N)cc3)c1-c1ccccc1)C=CCC2	96.5% (inactive)
Cc1ncc(C(=O)Nc2ccc(CN3CCN(C)CC3)c(C(F)(F)F)c2)cc1C#Cc1ccc(N)nc1	-3.96% (active)
O=C(/C=C/c1sc(Cl)nc1Cl)c1ccc(Br)cc1	81.6% (inactive)
COc1cccc(/C=C2\C=C(c3ccccc3)N(Cc3ccccc3)C2=O)c1	73% (inactive)
CCCCCCn1c(-c2ccc(C(=O)O/N=C(\N)c3ccc4ccccc4c3)cc2)nc(-c2ccccc2)c1-c1ccccc1	80.3% (inactive)
O=C(N/N=C/c1ccc(Cl)cc1)c1ccc(C(F)(F)F)nc1Nc1cccc(C(F)(F)F)c1	21.2% (inactive)
CC(C)OC(=O)Nc1ccc(-c2nc(-c3cccc(OCCN4CCOCC4)c3)c(-c3ccnc(Br)c3)[nH]2)cc1	55.3% (inactive)
O=C(Cc1ccc(F)c(Cl)c1)Nc1cc(C2(C(F)(F)F)CC2)nn1Cc1ccccc1	43.2% (inactive)

SMILES	growth
COc1ccc(-c2[nH]ncc2-c2cc3c(c(OC)c2)OCC(=O)N3)cc1	61.8% (inactive)
Cc1nc(NC(=O)COc2ccc(/C=C3\Cc4ccc(Cl)cc4C3=O)cc2)sc1C	99.2% (inactive)
Cc1nc2ccccc2c(/C=C/c2ccc(Cl)cc2)c1C(=O)/C=C/c1cccs1	81.2% (inactive)
C=C(C)[C@@H]1CC[C@]2(N=C=O)CC[C@]3(C)[C@H](CC[C@@H]4[C@@]5(C)Cc6c([nH]c7ccccc67)C(C)(C)[C@@H]5CC[C@]43C)[C@@H]12	90.5% (inactive)
c1ccc(OCc2nnc(-c3ccc(Oc4ccccc4)cc3)o2)cc1	93.7% (inactive)
COc1ccc(C2CC(c3ccc(Nc4nc(Nc5ccc(F)cc5)nc(Nc5ccc(Cl)cc5)n4)cc3)=NN2C(C)=O)cc1 (stereo not given)	97.7% (inactive)
CN1C(=O)N(C)C2Nn3c(s/c(=C\c4ccccc4)c3=O)=NC21 (stereo not given)	94.2% (inactive)
COc1cc2cc(Oc3ccc(NC(=O)Nc4ccc(F)c(C(F)(F)F)c4)cc3)c(C)nc2cc1OCCN1CCOCC1	36.6% (inactive)
NCCCNc1nc2ccc(Cl)cc2c2c(=O)c3cc(F)ccc3sc12	91.9% (inactive)
BrCCCc1n(Cc2ccc3ccccc3c2)c2ccccc2[n+]1Cc1ccc2ccccc2c1	-72.6% (active)
N#CC1=C(N)Oc2c(sc3c(Br)cccc23)C1c1ccc([N+](=O)[O-])cc1 (stereo not given)	58.9% (inactive)
CCCC1CCC(O)(C(C)(O)C(=O)NC2C(=O)N3NCCCC3C(=O)N(O)C(C)C(=O)N3NCCCC3C(=O)N3NCC(O)CC3C(=O)NC(C)C(=O)OC2C(C)C)OC1CC (stereo not given)	-53.6% (active)
Brc1ccc2[nH]cc(-c3nc(-c4c[nH]c5ccncc45)cs3)c2c1	89.7% (inactive)
Cc1nn(-c2ccccc2)c(-n2ccnc2)c1/C=N/Nc1nc(-c2ccc(F)cc2)cs1	50.3% (inactive)
COc1ccc(C2NC(=O)C(C#N)c3c2sc2c(F)cccc32)c(OC)c1 (stereo not given)	62.2% (inactive)
O=C(N/N=C/[C@@H](O)[C@H](O)[C@H](O)CO)c1ccc(NC(=O)c2cccnc2)cc1	99.9% (inactive)
CS(=O)(=O)N(c1cc(-c2ccc3ncnc(Nc4ccc(F)c(Cl)c4)c3c2)cnc1Cl)S(C)(=O)=O	59.1% (inactive)
COc1ccc(/C=C(\C#N)n2nnc3c(F)cccc32)cc1	45% (inactive)
COC(=O)Nc1ccc(-c2nc(-c3cccc(OC)c3)c(-c3ccnc(Br)c3)[nH]2)cc1	59.1% (inactive)
O=C1CCC(C(=O)NCCNCCNC(=O)C2CCC(=O)N2)N1 (stereo not given)	97.7% (inactive)
